Inconclusive results are not listed. Calls of active or inactive are those of the source. How the source made its calls, unless noted: active means hit-call score of the fitted dose curve at least 0.9, where 1 is the maximum; inconclusive means response in the unintended direction; inactive means score below 0.9.
Experiments:
[1] = read-out: glucuronosyltransferase (UGT1A1), UGT1A1 (gene 54658); assay: CLD_UGT1A1_6hr: CellzDirect (CLD) Gene Expression Assay for glucuronosyltransferase (UGT1A1) at 6 hours (AID 2283672)
How it was run: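 UGT1A1 mRNA induction, read by quantitative nuclease protection assay, 6 h after dosing primary human hepatocytes (two donors, 0.2% DMSO vehicle). Gain of signal fitted relative to vehicle.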

[2] = read-out: xenobiotic metabolism (CYP1A1), CYP1A1 (gene 1543); assay: CLD_CYP1A1_24hr: CellzDirect (CLD) Gene Expression Assay for xenobiotic metabolism (CYP1A1) at 24 hours (AID 2283673);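 further: CYP1A1 mRNA level by quantitative nuclease protection with chemiluminescence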
How it was run: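 Transcript levels were read at 24 h by qNPA chemiluminescence in human liver primary cells. Cells got daily fresh dosing at multiple concentrations (vehicle 0.2% DMSO). Induction fitted upward against DMSO; phase-contrast cytotoxicity annotated.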

[3] = CLD_ACTIN_6hr: CellzDirect (CLD) Gene Expression Assay for Baseline Control (Actin) at 6 hours (AID 2283676);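 further: active means increased actin mRNA relative to DMSO vehicle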
How it was run: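 Baseline actin transcript level measured by qNPA (S1 nuclease protection, chemiluminescence) in human hepatocyte cultures 6 h after chemical exposure; 0.2% DMSO vehicle as reference, cytotoxicity noted from morphology.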

[4] = read-out: Cytochrome P450 2B6 (Homo sapiens) (UniProt P20813); assay: CLD_CYP2B6_6hr: CellzDirect (CLD) Gene Expression Assay for xenobiotic metabolism (CYP2B6) at 6 hours (AID 2283677);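 further: actives raise CYP2B6 transcript above DMSO baseline so AC50 marks an inducer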
How it was run: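 CYP2B6 transcript levels, read by chemiluminescent qNPA, were fitted for increase versus DMSO baseline; cultured human liver hepatocytes from two donor preparations were harvested 6 h after exposure to test chemicals at multiple concentrations.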

[5] = CCTE_Padilla_ZF_144hpf_TERATOSCORE: (Legacy) CCTE's 144 Hour Post-fertilization zebrafish Assay Teratoscore, Padilla Lab (AID 2283679; active means hit-call score of the fitted dose curve at least 0.9, where 1 is the maximum; inactive means score below 0.9;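 on AC50: zebrafish embryos with chorions exposed by immersion from 6-8 hpf to 5 dpf with daily renewal; teratogenicity score from eye scoring of death hatching and malformations at 144 hpf; higher score means more developmental defects relative to DMSO baseline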)
How it was run: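 Larvae scored by eye at 144 hpf for death, hatching and malformations after a day in clean Hanks'. Before that, daily-renewed exposure at 80 uM (0.4% DMSO, 26C) from roughly 6-8 hpf through 5 dpf, 4 embryos per chemical.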

[6] = CLD_ACTIN_24hr: CellzDirect (CLD) Gene Expression Assay for Baseline Control (Actin) at 24 hours (AID 2283670)
How it was run: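 This 24 h qNPA (S1 nuclease protection, chemiluminescence) actin transcript readout in cultured human liver primary cells serves as baseline control. Signal is fitted upward relative to 0.2% DMSO; chemicals tested at multiple concentrations across two donor preparations.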

[7] = read-out: ABC Transporter (ABCB11), ABCB11 (gene 8647); assay: CLD_ABCB11_6hr: CellzDirect (CLD) Gene Expression Assay for ABC Transporter (ABCB11) at 6 hours (AID 2283675);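 further: hits raise ABCB11 mRNA level so AC50 marks induction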
How it was run: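 Read-out was ABCB11 mRNA gain of signal by quantitative nuclease protection assay, relative to 0.2% DMSO vehicle, 6 h post-dose. Cells were primary human hepatocytes from two donors, treated across multiple concentrations; phase-contrast cytotoxicity noted yes/no.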

[8] = read-out: ABC Transporter (ABCB11), ABCB11 (gene 8647); assay: CLD_ABCB11_24hr: CellzDirect (CLD) Gene Expression Assay for ABC Transporter (ABCB11) at 24 hours (AID 2283674; active means hit-call score of the fitted dose curve at least 0.9, where 1 is the maximum; inactive means score below 0.9)
How it was run: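 ABCB11 transcript was quantified by qNPA chemiluminescence in cultured human liver hepatocytes 24 hours after dosing. Fresh dosing solutions were applied on consecutive days, against a 0.2% DMSO vehicle. Cytotoxicity was noted by phase-contrast morphology.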

[9] = read-out: Cytochrome P450 3A4 (Homo sapiens) (UniProt P08684); assay: CLD_CYP3A4_6hr: CellzDirect (CLD) Gene Expression Assay for xenobiotic metabolism (CYP3A4) at 6 hours (AID 2283680)
How it was run: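 CYP3A4 mRNA induction, 6 h after dosing of cultured primary human hepatocytes from two donors, read by quantitative nuclease protection (qNPA, chemiluminescence). Vehicle 0.2% DMSO as baseline; morphology-based cytotoxicity annotated yes/no.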

[10] = read-out: Cytochrome P450 (CYP24A1_1), CYP24A1 (gene 1591); assay: LTEA_HepaRG_CYP24A1_1: Life Technologies and Expression Analysis (LTEA) Assay for Cytochrome P450 (CYP24A1_1) using HepaRG (AID 2283671; active means hit-call score of the fitted dose curve at least 0.9, where 1 is the maximum; inactive means score below 0.9); settings: mRNA level, 48 h; actives raise or lower the signal
How it was run: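 Readout is CYP24A1 transcript level by qRT-PCR, normalized to three housekeeping genes, with gain or loss of signal fitted against 0.5% DMSO. Human HepaRG cells received compound for 48 h at up to 100 uM.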

Sequence of Cytochrome P450 3A4 (Homo sapiens) (P08684 whole entry, looked up): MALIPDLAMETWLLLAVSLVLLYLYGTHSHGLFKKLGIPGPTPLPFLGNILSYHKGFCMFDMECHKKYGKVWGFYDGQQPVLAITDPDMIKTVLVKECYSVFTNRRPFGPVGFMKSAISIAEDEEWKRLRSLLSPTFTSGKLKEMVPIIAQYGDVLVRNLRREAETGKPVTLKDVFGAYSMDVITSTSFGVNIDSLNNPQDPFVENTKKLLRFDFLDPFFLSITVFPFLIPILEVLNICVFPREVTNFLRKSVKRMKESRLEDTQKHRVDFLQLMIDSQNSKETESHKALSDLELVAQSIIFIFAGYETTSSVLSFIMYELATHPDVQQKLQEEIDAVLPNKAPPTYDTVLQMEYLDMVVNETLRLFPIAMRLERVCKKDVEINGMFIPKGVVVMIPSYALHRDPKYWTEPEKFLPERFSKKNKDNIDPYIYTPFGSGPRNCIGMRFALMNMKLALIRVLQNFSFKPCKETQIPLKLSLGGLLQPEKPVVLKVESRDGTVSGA

## CC1(C)C(C(=O)OC(C#N)c2cccc(Oc3ccccc3)c2)C1(C)C (centres undefined)
[1]
  outcome: inactive
[2]
  outcome: inactive
[3]
  outcome: inactive
[4]
  AC50: 4.01 µM (active)
[5]
  AC50: 1.44 µM (active)

## O=C1C2CC=CCC2C(=O)N1SC(Cl)(Cl)Cl (centres undefined)
[6]
  outcome: inactive
[7]
  outcome: inactive
[3]
  outcome: inactive
[5]
  AC50: 1.96 µM (active)

## Cc1cnc(C2=NC(C)(C(C)C)C(=O)N2)c(C(=O)O)c1 (centres undefined)
[6]
  outcome: inactive
[8]
  outcome: inactive
[3]
  outcome: inactive
[4]
  outcome: inactive
[5]
  outcome: inactive

## CC1(C)CON(Cc2ccccc2Cl)C1=O
[6]
  outcome: inactive
[7]
  outcome: inactive
[3]
  outcome: inactive
[5]
  outcome: inactive

## Clc1cccc(C(Cl)(Cl)Cl)n1
[6]
  outcome: inactive
[7]
  outcome: inactive
[3]
  outcome: inactive
[4]
  AC50: 1.9 µM (active)
[5]
  outcome: inactive
[9]
  outcome: inactive

## CO/N=C(/C1=NOCCO1)c1ccccc1Oc1ncnc(Oc2ccccc2Cl)c1F
[6]
  outcome: inactive
[2]
  outcome: inactive
[7]
  outcome: inactive
[3]
  outcome: inactive
[5]
  AC50: 0.182 µM (active)

## COc1ccc(-c2ccccc2)cc1NNC(=O)OC(C)C
[6]
  outcome: inactive
[1]
  outcome: inactive
[7]
  outcome: inactive
[3]
  outcome: inactive
[4]
  AC50: 6.49 µM (active)
[5]
  AC50: 17.8 µM (active)

## CSC(=O)c1c(C(F)F)nc(C(F)(F)F)c(C(=O)SC)c1CC(C)C
[6]
  outcome: inactive
[7]
  outcome: inactive
[3]
  outcome: inactive
[5]
  AC50: 9.65 µM (active)

## CCC(C)n1c(=O)[nH]c(C)c(Br)c1=O (centres undefined)
[10]
  outcome: inactive
[2]
  AC50: 5.45 µM (active)
[5]
  outcome: inactive

## CCCCC(C#N)(Cn1cncn1)c1ccc(Cl)cc1 (centres undefined)
[10]
  outcome: inactive
[1]
  outcome: inactive
[3]
  outcome: inactive
[5]
  AC50: 62.6 µM (active)

## N#CN=C1SCCN1Cc1ccc(Cl)nc1
[6]
  outcome: inactive
[5]
  outcome: inactive

## O=P(O)(O)CCCl
[6]
  outcome: inactive
[1]
  outcome: inactive
[8]
  outcome: inactive
[7]
  outcome: inactive
[3]
  outcome: inactive
[5]
  outcome: inactive

## COP(=O)(OC)O/C(C)=C/C(=O)N(C)C
[6]
  outcome: inactive
[2]
  outcome: inactive
[8]
  outcome: inactive
[7]
  outcome: inactive
[3]
  outcome: inactive
[5]
  outcome: inactive

## Nc1c(Cl)c(F)nc(OCC(=O)O)c1Cl
[6]
  outcome: inactive
[2]
  outcome: inactive
[7]
  outcome: inactive
[5]
  outcome: inactive

## COC(=O)c1c(C(F)F)nc(C(F)(F)F)c(C2=NCCS2)c1CC(C)C
[1]
  outcome: inactive
[2]
  AC50: 36.1 µM (active)
[8]
  outcome: inactive
[3]
  outcome: inactive
[5]
  AC50: 51.4 µM (active)

## Cn1c(-c2ccccc2)cc(-c2ccccc2)[n+]1C
[6]
  outcome: inactive
[2]
  AC50: 0.158 µM (active)
[3]
  outcome: inactive
[5]
  outcome: inactive

## CCOP(=O)(OCC)Oc1nc(Cl)c(Cl)cc1Cl
[1]
  outcome: inactive
[8]
  outcome: inactive
[7]
  outcome: inactive
[3]
  outcome: inactive
[4]
  AC50: 7.26 µM (active)
[5]
  AC50: 0.485 µM (active)

## CS(=O)(=O)c1ccc(C(=O)C2C(=O)CCCC2=O)c([N+](=O)[O-])c1
[6]
  outcome: inactive
[2]
  outcome: inactive
[8]
  outcome: inactive
[7]
  outcome: inactive
[3]
  outcome: inactive
[5]
  AC50: 14.4 µM (active)

## CC(C)NC(=O)N1CC(=O)N(c2cc(Cl)cc(Cl)c2)C1=O
[1]
  outcome: inactive
[8]
  outcome: inactive
[3]
  outcome: inactive
[4]
  AC50: 20 µM (active)
[5]
  AC50: 74.4 µM (active)

## CCOP(=S)(OCC)Oc1nc(Cl)n(C(C)C)n1
[10]
  outcome: inactive
[1]
  outcome: inactive
[7]
  outcome: inactive
[5]
  AC50: 57.2 µM (active)

## Cc1nc(N(C)C)nc(OC(=O)N(C)C)c1C
[1]
  outcome: inactive
[2]
  AC50: 2.75 µM (active)
[8]
  outcome: inactive
[7]
  outcome: inactive
[3]
  outcome: inactive
[4]
  AC50: 3.94 µM (active)
[5]
  outcome: inactive
[9]
  AC50: 5.6 µM (active)

## Nc1c(Cl)c(Cl)nc(C(=O)O)c1Cl
[10]
  outcome: inactive
[7]
  outcome: inactive
[3]
  outcome: inactive
[5]
  outcome: inactive

## CC(C)N1C(=O)c2ccccc2NS1(=O)=O
[6]
  outcome: inactive
[8]
  outcome: inactive
[7]
  outcome: inactive
[3]
  outcome: inactive
[5]
  outcome: inactive

## CC(C)C1(C)N=C(c2ncccc2C(=O)O)NC1=O (centres undefined)
[6]
  outcome: inactive
[8]
  outcome: inactive
[5]
  outcome: inactive

## CN=C=S
[10]
  outcome: inactive
[2]
  outcome: inactive
[7]
  outcome: inactive
[3]
  outcome: inactive
[4]
  AC50: 4.85 µM (active)
[5]
  AC50: 2.93 µM (active)

## COCc1cnc(C2=NC(C)(C(C)C)C(=O)N2)c(C(=O)O)c1 (centres undefined)
[6]
  outcome: inactive
[8]
  outcome: inactive
[7]
  outcome: inactive
[3]
  outcome: inactive
[5]
  AC50: 5.5 µM (active)

## CCCN(CC)CC1COC2(CCC(C(C)(C)C)CC2)O1 (centres undefined)
[6]
  outcome: inactive
[2]
  AC50: 0.376 µM (active)
[5]
  AC50: 62.9 µM (active)

## CCSC(=O)N1CCCCCC1
[6]
  outcome: inactive
[1]
  outcome: inactive
[3]
  outcome: inactive
[5]
  outcome: inactive

## CC(C)Oc1cccc(NC(=O)c2ccccc2C(F)(F)F)c1
[10]
  outcome: inactive
[1]
  outcome: inactive
[2]
  AC50: 20 µM (active)
[5]
  AC50: 15.9 µM (active)

## Cc1c(COC(=O)[C@@H]2[C@H](/C=C(\Cl)C(F)(F)F)C2(C)C)cccc1-c1ccccc1
[6]
  outcome: inactive
[2]
  AC50: 31.6 µM (active)
[5]
  AC50: 0.623 µM (active)

## O=C(O)c1c(Cl)ccc2cc(Cl)cnc12
[6]
  outcome: inactive
[1]
  outcome: inactive
[7]
  outcome: inactive
[4]
  outcome: inactive
[5]
  outcome: inactive

— PubChem BioAssay (EPA / NIEHS)
